LDHA block: qHTS assay for inhibitors of human lactate dehydrogenase | hit rate 0.15% among 480,000 | L-lactate dehydrogenase A chain (Homo sapiens), P00338 | activity change, % (values are at about 110 or 230 µM) | purified LDHA, NADH/diaphorase-resazurin fluorescence; active compounds read low | AID 1347041, 2019; in the data active = activity change below about -30%; inconclusive = mostly about -25% to -30%;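 note: plate controls were DMSO wells for no effect and wells without enzyme for full effect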
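Human LDH5 at 2 nM final in Tris HCl pH 7.4 with 0.06 mM NADH and 0.2 mM pyruvate, reacted 5 minutes at room temperature. Remaining NADH coupled via diaphorase/resazurin; resorufin fluorescence read at 0 and 20 minutes, normalized to enzyme-free and DMSO wells.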
Vif-A3G inh: qHTS for Inhibitors of Vif-A3G Interactions: qHTS | DNA dC->dU-editing enzyme APOBEC-3G (Homo sapiens), Q9HC16 | Potency, µM (highest dose often 46.1 µM), for the others: at the highest dose activity, negative = active, most hits filed as inhibitors | HeLa A3G-eYFP + Vif (tagged APOBEC3G with the HIV-1 protein that degrades it), YFP fluorescence, overnight | hit rate 0.076% among 410,000; note: potency is the fitted concentration of half-maximal effect; % is set by controls: 0 for no effect and ±100 for the full control effect; nearly all actives have a fitted effect of over 60% in size
Target sequence (Q9HC16 whole entry, looked up): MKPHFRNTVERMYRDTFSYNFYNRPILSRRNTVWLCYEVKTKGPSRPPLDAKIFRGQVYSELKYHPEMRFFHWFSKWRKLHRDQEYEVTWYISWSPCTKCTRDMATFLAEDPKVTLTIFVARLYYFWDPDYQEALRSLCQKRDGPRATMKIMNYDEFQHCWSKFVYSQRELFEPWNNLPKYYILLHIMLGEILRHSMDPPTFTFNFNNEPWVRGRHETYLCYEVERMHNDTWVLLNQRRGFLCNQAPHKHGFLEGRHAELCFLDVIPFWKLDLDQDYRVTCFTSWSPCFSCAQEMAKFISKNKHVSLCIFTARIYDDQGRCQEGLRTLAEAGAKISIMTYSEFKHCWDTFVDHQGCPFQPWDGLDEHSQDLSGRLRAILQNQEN
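Read-out is eYFP fluorescence (Ex 488/Em 500-530) from Vif-expressing HeLa A3G-eYFP cells; more signal means A3G escaped Vif-mediated degradation. Cells plated overnight, compound pinned in, incubated overnight at 37 deg C.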
GRP78 ERSR act: qHTS for Inducers of the Endoplasmic Reticulum Stress Response (ERSR) in Human Glioma: qHTS | U87-MG GRP78 promoter luciferase reporter, 16 h | hit rate 0.02% among 420,000 | AID 602332, 2012 | Potency, µM, inactives show at the highest dose activation, hits mostly activators; note: potency is the fitted concentration of half-maximal effect; series mostly up to about 76 µM; % of control where 0% means no effect; nearly all actives have a fitted effect of over 35% in size
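ERSR induction read as luciferase luminescence (Bright-Glo, 10 min at room temperature) in stably transfected human U87-MG glioma cells exposed to compounds for 16 h, using GRP78 as sensor.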
Vif-A3F inh: qHTS for Inhibitors of Vif-A3F Interactions: qHTS | Potency, µM (series often up to 46.1 µM), without a hit: at the top dose activity, negative = active | hit rate 0.2% among 390,000 | HeLa A3F-eYFP + Vif (tagged APOBEC3F with the HIV-1 protein that degrades it), YFP fluorescence increase; note: potency is the fitted concentration of half-maximal effect; % of control where 0% means no effect; nearly all actives have a fitted effect of over 65% in size
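HeLa cells stably expressing Vif plus C-terminally eYFP-tagged A3F were seeded, incubated overnight at 37 deg C, dosed with compound, incubated overnight again at 37 deg C. Yellow fluorescence (Ex 488/Em 500-530) reported blocked Vif-mediated A3F-eYFP degradation.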
PINK1 modulator: A Quantitative High throughput Screen to Identify Chemical Modulators of PINK1 Expression | PINK1 immunofluorescence, high-content cytometry, 24 h | Potency, µM (top dose mostly 76.6 µM), inactives show at the highest dose activation (PINK1 increase), hits mostly activators | hit rate 0.2% among 410,000; active = well fitted activation curve with a large enough effect; inconclusive = small, poorly fitted or top-dose-only effect; cell line not stated here; note: potency is the fitted concentration of half-maximal effect; % of control where 0% means no effect; nearly all actives have a fitted effect of over 65% in size
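A stable cell line was treated with compounds at 5 concentrations for 24 hours, with CCCP as control. PINK1 levels and mitochondrial localization were measured by immunofluorescence with mitochondrial, cell and nuclear markers after fixation, read by laser-scanning cytometry.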
Akt phos inh: HTS Assay for Inhibitors of Akt Phophorylation: Primary Screen | hit rate 0.32% among 360,000 | AID 651550, 2012 | Neuro2A IGF-stimulated pAkt S473 HTRF, 20 min; active compounds read low | activity change, % for hits at 50 µM; in the data active = activity change below about -80%; inconclusive = mostly about -51% to -80%; note: % is set by controls: 0 for no effect and ±100 for the full control effect
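Single-point screen (50 µM final compound) in Neuro2A cells stimulated 20 min with 6 nM IGF at 37 deg C. After lysis, Ser473-phosphorylated Akt read by HTRF (ex 330 nm, em 615/665 nm) as the 665/615 ratio.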
* hit, by the source's call; i = inactive; ? = inconclusive; . = not tested or not shown; ! = not active in a repeat; [ ] = remark or other dose. In the library only some 0.74% were active in any assay of this set; here they are far more common. Unless noted, calls come from the whole dose curve; as a rule, active = well fitted curve in the direction sought with a large enough effect; inconclusive = small, poorly fitted or top-dose-only effect, or another doubt; inactive = no such curve, though single readings can be large; an effect the other way counts as inactive or inconclusive.

SMILES	LDHA block	Vif-A3G inh	GRP78 ERSR act	Vif-A3F inh	PINK1 modulator	Akt phos inh
Cc1nc(C)c(C(=O)Nc2ccc(Oc3ccccc3)cc2)o1	-5	3%	1%	-5%	5.6µM*	i
Cc1cc(C(=O)OC(C)C(=O)NC(N)=O)c2ccccc2n1 (stereo not drawn)	-32*	.	.	.	.	.
CSc1ccc(/C=N/Nc2ccc(Cl)c(Cl)c2)cc1	8	.	.	.	.	.
Cc1ccc(OCCOCCN2CCN(C)CC2)c([N+](=O)[O-])c1	-46*	1%	-2%	1%	1%	i
CC1C(c2ccccc2)N(C)C(c2ccccc2)C(C)C1(O)C#Cc1ccccc1 (stereo not drawn)	2	-1%	-5%	?	32µM*	i
CN(C)c1ccc(/C=C/c2ccnc3ccccc23)cc1[N+](=O)[O-]	.	1%	0%	.	.	.
COc1ccc(CCNC(=O)c2cnc(C)cn2)cc1	1	-2%	-3%	-7%	-1%	i
O=C(NCCc1ccccn1)c1ccc2c(c1)-c1ccccc1C2	-4	.	.	.	.	.
Cc1ncc(N=Nc2ccc(F)cc2)c(-c2ccc(Cl)cc2)n1	-10	-1%	-1%	-26%	7%	-118%*
CCOC(=O)COc1ccc2c(=O)c(Oc3ccccc3Br)coc2c1	-2	.	.	.	.	.
CCCc1sc(C(=O)OC(C)C(=O)Nc2cc(C)on2)cc1CC (stereo not drawn)	2	.	.	.	.	.
CCN(CC)C(=S)SCC(=O)NC(=O)NC	-2	.	.	.	.	.
Cc1c(NC(=O)c2c(NC(=O)CNC3CC3)sc3c2CCCC3)c(=O)n(-c2ccccc2)n1C	-89*	-9%	-6%	4%	0%	i
C/C(=N/NC(=O)c1ccc2c(c1)OCO2)c1ccc(Br)s1	-33*	-1%	1%	0%	6%	i
O=C(COc1ccc2ccc(=O)oc2c1)Nc1ccc(F)c(F)c1	6	.	.	.	.	.
O=C(Nc1ccc(F)c(Cl)c1)Nc1nnc([C@H]2C[C@H](O)[C@@H](CO)O2)s1	-48*	-1%	0%	.	0%	i
Fc1ccc2nc3[nH]c4ccccc4c3nc2c1	-5	1.4µM*	2%	?	3%	i
COc1ccccc1-c1nc(SCc2cc(=O)n3c4c(sc3n2)CCCC4)n[nH]1	-33*	.	.	.	.	.
CCOc1ccc(-c2cc(C(F)(F)F)c(C#N)c(SCC(=O)Nc3ccccc3)n2)cc1	-12	13µM*	-3%	?	0%	.
COc1ccc(-n2c(O)c(/C=N/NS(=O)(=O)c3ccc(C)cc3)c3ccccc3c2=O)cc1OC	3	?	-4%	5µM*	-1%	i
Cc1ccc2oc3nc(C)c(C(=O)Nc4cccc(C(F)(F)F)c4)cc3c(=O)c2c1	-17	-1%	6%	8%	7%	-93%*
CCOC(=O)c1cc2c(C(F)(F)F)cc(-c3cccnc3)nc2o1	-7	2%	3%	.	-1%	-112%*
Cc1cc(C)c(C(=O)Nc2ccc(Br)c(C(F)(F)F)c2)c(C)c1	-5	3%	-2%	1%	13µM*	i
Cc1nc2cc(NS(=O)(=O)c3ccc(C#N)cc3)ccc2o1	-6	.	.	.	.	.
Cc1cn2c(N)c(C=C3C=C(Cl)C(=O)C(Cl)=C3)c(=O)nc2s1	-4	-11%	-2%	10µM*	?	i
SMILES	LDHA block	Vif-A3G inh	GRP78 ERSR act	Vif-A3F inh	PINK1 modulator	Akt phos inh
CS(=O)(=O)N1N=C(c2ccc(Br)cc2)CC1c1ccc(Br)cc1 (stereo not drawn)	-14	.	.	.	.	.
COc1ccc(CN2CCN(Cc3c[nH]c4ccccc34)CC2)c(OC)c1	-33*	0%	-3%	2%	-1%	i
Cc1ccc2oc(C(=O)NCC3(N(C)C)CCCCCC3)cc(=O)c2c1	-3	.	.	.	.	.
O=C1c2ccccc2-c2onc3c(N4CCN(C5CCCCC5)CC4)cc(NCCO)c1c23	15	?	-5%	?	-1%	.
CN1C=CC2=C(C#N)C(N)C(C#N)(C#N)[C@H](c3ccccc3)[C@H]2C1 (stereo partly drawn)	1	-6%	0%	-3%	13µM*	i
Cn1nc(C(F)(F)F)c(C#N)c1N1CCN(c2ccccc2F)CC1	0	-3%	-2%	.	0%	-107%*
Cc1ccc2nc(NC(=O)CN(C)S(=O)(=O)c3cccc4nsnc34)sc2c1	0	?	-5%	2%	14%	-101%*
CC(=O)NCCNC(=O)c1ccc2ccccc2n1	-31*	.	.	.	.	.
CN1CCN(C(=O)c2cc3c(c(-c4cccc(-c5cc6ccccc6o5)c4)n2)[C@H](CCO)N(S(=O)C(C)(C)C)C3)CC1 (stereo partly drawn)	0	-4%	-4%	.	0%	i
CCOc1cc(/C=C2\C(=N)N3N=C(S(=O)(=O)CC)SC3=NC2=O)ccc1OC(=O)c1ccco1	-12	0%	-1%	?	-1%	.
COc1ccc(-c2cc(C(=O)N3CCN(Cc4ccccc4)CC3)c3ccccc3n2)cc1	4	.	.	.	.	.
CCCCOc1ccc(/C=C/C(=O)c2ccc3c(c2)OCCO3)cc1OC	4	.	.	.	.	.
Cc1ccc(NC(=O)Nc2nnc(C3CCCC3)s2)cc1	1	.	.	.	.	.
CCOC(=O)c1nnn(-c2nonc2N)c1-c1ccc(OCC)cc1	2	-7%	9%	10%	-2%	-112%*
CC1CCN(S(=O)(=O)c2ccc(NC(=O)CN3CCCCCC3)cc2)CC1	-2	5%	-2%	-9%	3%	i
O=C(CSc1nc2cc(Cl)ccc2o1)Nc1ccc(N2CCOCC2)cc1	9	-5%	1%	1%	6%[38.3 µM]	i
Cc1ccc2c(c1)Sc1c(ccc3ccccc13)N2	5	?	3%	22µM*	2%	i
COc1ccc2oc(=O)cc(-c3cc4cccc(OC)c4o3)c2c1	-33*!	-10%	-5%	-13%	5%	i
O/N=C/c1cccc(OCc2ccccc2)c1	1	.	.	.	.	.
Cc1cccc(-c2nc(C#N)c(N3CCOCC3)o2)c1	-31*	.	.	.	.	.
COc1ccc(-c2cc(-c3ccccc3)c(C#N)c(SCC(=O)O)n2)cc1	-24	2%	-2%	0%	-2%	i
CN1CCN(C(=O)CCN2C(=O)c3ccccc3C2=O)CC1	1	5%	-2%	-11%	-1%	i
COc1ccc(C)cc1Nc1n[n+](-c2ccccc2)c(-c2ccc(N(C)C)cc2)s1	3	?	-4%	?	?	i
Cc1ccc([N+](=O)[O-])cc1N=Nc1c(-c2ccc([N+](=O)[O-])cc2)[nH]n(C(N)=S)c1=O	-9	4%	-7%	5%	2.8µM*	i

Compound activity deposited in PubChem BioAssay by National Center for Advancing Translational Sciences (NCATS).
